From PubChem BioAssay (EPA / NIEHS)
Active and inactive are the calls of the source. Rule for the calls: active = hit-call score of the fitted dose curve at least 0.9, where 1 is the maximum; inactive = score below 0.9.

Experiments:
[1] = ATG_CMV_CIS: Attagene CIS-FACTORIAL HepG2 Assay for human CMV (Internal Marker) (AID 2282928); settings: HepG2 CMV promoter reporter, transcription factor profiling; actives raise or lower the signal;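 note: endpoint acts as a background internal control marker rather than a target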
Procedure, shortened: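 Fluorescence intensity of RT-PCR-derived reporter fragments, resolved by capillary electrophoresis, gives the signal. HepG2 liver cells bearing transfected cis-element reporters were treated 24 h; activity in either direction was fit relative to DMSO-treated controls.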

[2] = ATG_DR4_LXR_CIS: Attagene CIS-FACTORIAL HepG2 Assay for human Liver X Receptor (LXR), DR4 submotif (AID 2282929); settings: HepG2 Attagene DR4 cis-reporter, mRNA transcription; actives raise or lower the signal
Procedure, shortened: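 Transiently transfected HepG2 liver cells; cis-regulated reporters; 24 h dosing. RT-PCR plus CE read-out of reporter mRNA. DMSO baseline, bidirectional curve fitting.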

[3] = target: Aryl hydrocarbon receptor (Homo sapiens) (UniProt P35869); assay: ATG_Ahr_CIS: Attagene CIS-FACTORIAL HepG2 Assay for human Aryl Hydrocarbon Receptor (Ahr) (AID 2282930); settings: HepG2 AhR cis-factorial reporter transcription; actives raise or lower the signal
Sequence of Aryl hydrocarbon receptor (Homo sapiens) (P35869 whole entry, looked up): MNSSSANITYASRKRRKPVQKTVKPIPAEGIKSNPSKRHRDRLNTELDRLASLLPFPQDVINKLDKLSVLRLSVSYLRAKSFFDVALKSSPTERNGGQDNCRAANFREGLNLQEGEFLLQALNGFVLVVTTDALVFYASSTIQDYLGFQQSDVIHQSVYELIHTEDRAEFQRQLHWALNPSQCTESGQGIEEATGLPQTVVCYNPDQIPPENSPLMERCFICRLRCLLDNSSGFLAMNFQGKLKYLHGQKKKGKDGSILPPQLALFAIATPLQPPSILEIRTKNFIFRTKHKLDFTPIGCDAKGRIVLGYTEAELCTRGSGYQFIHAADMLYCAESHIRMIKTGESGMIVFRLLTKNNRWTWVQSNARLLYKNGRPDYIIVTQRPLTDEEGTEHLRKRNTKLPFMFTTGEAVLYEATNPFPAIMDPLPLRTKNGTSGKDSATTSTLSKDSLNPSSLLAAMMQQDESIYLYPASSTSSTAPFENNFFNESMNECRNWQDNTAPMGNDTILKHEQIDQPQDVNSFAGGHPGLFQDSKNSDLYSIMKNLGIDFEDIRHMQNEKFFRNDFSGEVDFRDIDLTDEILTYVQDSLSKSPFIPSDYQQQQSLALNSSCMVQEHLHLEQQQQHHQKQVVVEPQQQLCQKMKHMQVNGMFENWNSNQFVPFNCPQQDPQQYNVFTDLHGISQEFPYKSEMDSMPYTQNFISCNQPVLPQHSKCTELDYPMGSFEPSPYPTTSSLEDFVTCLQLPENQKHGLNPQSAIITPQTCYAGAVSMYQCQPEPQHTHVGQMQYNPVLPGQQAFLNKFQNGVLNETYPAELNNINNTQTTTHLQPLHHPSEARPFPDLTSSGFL
Procedure, shortened: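 Transient MRTU transfection of HepG2 → 24 h compound exposure → total RNA, oligo(dT) RT → PCR, 6-FAM extension, HpaI cut → CE fluorescence. DMSO = baseline; bidirectional curve fit.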

[4] = ATG_AP_1_CIS: Attagene CIS-FACTORIAL HepG2 Assay for human Activator Protein 1 (AP-1) (AID 2282931); settings: HepG2 Attagene cis-factorial AP-1 reporter mRNA; actives raise or lower the signal
Procedure, shortened: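 We transfected HepG2 cells transiently with a set of cis-regulated reporter transcription units, dosed them for 24 h, and quantified reporter mRNA via RT-PCR and capillary electrophoresis, scoring gain or loss of signal relative to DMSO.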

[5] = ATG_AP_2_CIS: Attagene CIS-FACTORIAL HepG2 Assay for human Activator Protein 2 (AP-2) (AID 2282932); settings: HepG2 AP-2 cis-reporter, Attagene transcription factor profiling; actives raise or lower the signal
Procedure, shortened: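 Transiently transfected HepG2 cells are exposed to chemical for 24 h. Reporter transcripts are then measured as fluorescence following RT-PCR and capillary separation, and gain- or loss-of-signal is fitted relative to DMSO.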

[6] = ATG_BRE_CIS: Attagene CIS-FACTORIAL HepG2 Assay for human Bone Morphogenetic Protein (BMP) Response Element (BRE) (AID 2282933); settings: HepG2 BMP response element reporter, Attagene transcription factor profiling; actives raise or lower the signal
Procedure, shortened: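 After a 24 h chemical treatment, transiently transfected HepG2 cells were lysed for RNA; reporter transcripts were quantified by fluorescent RT-PCR and capillary electrophoresis, normalised to DMSO.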

[7] = target: Retinoic acid receptor alpha (Homo sapiens) (UniProt P10276); assay: ATG_DR5_RAR_CIS: Attagene CIS-FACTORIAL HepG2 Assay for human Retinoic Acid Receptor Alpha (RARE), DR5 submotif (AID 2282934); settings: HepG2 Attagene cis-factorial RARE DR5 reporter, mRNA; actives raise or lower the signal
Sequence of Retinoic acid receptor alpha (Homo sapiens) (P10276 whole entry, looked up): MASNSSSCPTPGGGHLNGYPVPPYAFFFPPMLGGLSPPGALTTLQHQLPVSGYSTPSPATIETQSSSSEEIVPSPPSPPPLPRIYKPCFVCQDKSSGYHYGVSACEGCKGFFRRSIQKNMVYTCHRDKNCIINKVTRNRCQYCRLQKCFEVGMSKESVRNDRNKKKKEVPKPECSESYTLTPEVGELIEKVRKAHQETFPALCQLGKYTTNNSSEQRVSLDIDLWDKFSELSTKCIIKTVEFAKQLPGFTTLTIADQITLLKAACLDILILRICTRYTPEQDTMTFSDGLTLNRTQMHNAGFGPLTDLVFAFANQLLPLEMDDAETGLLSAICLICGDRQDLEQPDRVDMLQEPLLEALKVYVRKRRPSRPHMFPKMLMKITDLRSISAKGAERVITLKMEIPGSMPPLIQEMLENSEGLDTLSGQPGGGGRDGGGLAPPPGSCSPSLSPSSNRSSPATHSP
Procedure, shortened: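 Transient MRTU transfection of HepG2; 24 h compound treatment; TriZol RNA, oligo(dT) RT, PCR, FAM labelling, capillary electrophoresis. Bidirectional fit vs DMSO. Endogenous TF activity at DR5 RARE.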

[8] = target: Transcription factor E2F1 (Homo sapiens) (UniProt Q01094); assay: ATG_E2F_CIS: Attagene CIS-FACTORIAL HepG2 Assay for human E2F Transcription Factor 1 (AID 2282935); settings: HepG2 Attagene cis-reporter, E2F reporter RNA transcripts; actives raise or lower the signal
Sequence of Transcription factor E2F1 (Homo sapiens) (Q01094 whole entry, looked up): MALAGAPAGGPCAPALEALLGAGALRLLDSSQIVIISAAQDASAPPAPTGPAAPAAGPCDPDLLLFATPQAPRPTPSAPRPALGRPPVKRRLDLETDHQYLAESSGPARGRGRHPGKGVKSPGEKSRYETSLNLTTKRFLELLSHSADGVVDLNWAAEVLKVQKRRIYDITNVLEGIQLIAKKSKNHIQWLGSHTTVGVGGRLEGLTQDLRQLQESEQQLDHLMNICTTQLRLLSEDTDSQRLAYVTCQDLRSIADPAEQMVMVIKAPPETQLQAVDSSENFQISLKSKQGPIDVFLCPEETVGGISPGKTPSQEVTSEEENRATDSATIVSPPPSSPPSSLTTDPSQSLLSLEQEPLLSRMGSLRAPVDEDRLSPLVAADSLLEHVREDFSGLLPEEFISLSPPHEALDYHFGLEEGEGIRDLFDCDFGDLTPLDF
Procedure, shortened: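 Fluorescent RT-PCR products, digested with HpaI for 2 h at 37 C, are separated by capillary electrophoresis. Source RNA comes from transfected HepG2 cultures treated for 24 h.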

[9] = ATG_E_Box_CIS: Attagene CIS-FACTORIAL HepG2 Assay for human Enhancer Box (E-box) (AID 2282936); settings: HepG2 E-box cis-reporter transcription, actives raise or lower the signal
Procedure, shortened: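 Fluorescent reporter fragments separated by capillary electrophoresis gave the signal; mRNA came from HepG2 cells transfected with cis-element reporters and treated 24 h. Curves fitted bidirectionally relative to DMSO controls.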

[10] = ATG_M_61_CIS: Attagene CIS-FACTORIAL HepG2 Assay for M61 Transcription Factor (Internal Marker) (AID 2282937); settings: HepG2 Attagene CIS-FACTORIAL M61 internal marker reporter; actives raise or lower the signal
Procedure, shortened: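 Multiplexed reporter mRNA assay, HepG2 human hepatoma cells, 24 h treatment. Signal: FAM-labelled, HpaI-digested RT-PCR fragments by CE. Fit: bidirectional, baseline DMSO.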

[11] = ATG_EGR_CIS: Attagene CIS-FACTORIAL HepG2 Assay for human Early Growth Response 1 (EGR1) (AID 2282938); settings: HepG2 Attagene CIS-FACTORIAL EGR reporter mRNA; actives raise or lower the signal
Procedure, shortened: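 Multiplexed cis-reporter system in human hepatoma HepG2 cells, transiently transfected. Cells are dosed for 24 h; reporter transcripts are amplified, fluorescently tagged and sized by capillary electrophoresis, with DMSO as negative control.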

[12] = ATG_M_19_CIS: Attagene CIS-FACTORIAL HepG2 Assay for M19 Transcription Factor (Internal Marker) (AID 2282939); settings: HepG2 Attagene CIS-FACTORIAL M19 internal marker reporter; actives raise or lower the signal
Procedure, shortened: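 In this multiplexed cell assay, transiently transfected HepG2 reporter units report endogenous transcription-factor activity; after 24 hours of treatment, labelled reporter cDNA fragments are quantified by capillary electrophoresis and fitted bidirectionally against DMSO.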

[13] = ATG_ERE_CIS: Attagene CIS-FACTORIAL HepG2 Assay for Estrogen Response Element (ERE) (AID 2282940); settings: HepG2 ERE cis-reporter, Attagene RNA transcript; actives raise or lower the signal
Procedure, shortened: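 Measuring endogenous transcription factor output, the assay doses transfected HepG2 cells for 24 hours and quantifies reporter transcripts by fluorescent RT-PCR and capillary electrophoresis, with DMSO as baseline.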

[14] = ATG_Ets_CIS: Attagene CIS-FACTORIAL HepG2 Assay for human Erythroblast Transformation Specific (ETS) (AID 2282941); settings: HepG2 ETS cis-reporter transcription, actives raise or lower the signal
Procedure, shortened: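 Multiplexed reporter transcript profiling: HepG2, 24 h treatment, total RNA to cDNA, PCR, 6-FAM labelling, HpaI cut, capillary electrophoresis. Gain- or loss-of-signal fitted against DMSO.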

[15] = target: Hepatocyte nuclear factor 3-beta (Homo sapiens) (UniProt Q9Y261); assay: ATG_FoxA2_CIS: Attagene CIS-FACTORIAL HepG2 Assay for human Forkhead box A2 (FOXA2) (AID 2282942); settings: HepG2 cis-reporter transcription factor activity, 24 h; actives raise or lower the signal
Sequence of Hepatocyte nuclear factor 3-beta (Homo sapiens) (Q9Y261 whole entry, looked up): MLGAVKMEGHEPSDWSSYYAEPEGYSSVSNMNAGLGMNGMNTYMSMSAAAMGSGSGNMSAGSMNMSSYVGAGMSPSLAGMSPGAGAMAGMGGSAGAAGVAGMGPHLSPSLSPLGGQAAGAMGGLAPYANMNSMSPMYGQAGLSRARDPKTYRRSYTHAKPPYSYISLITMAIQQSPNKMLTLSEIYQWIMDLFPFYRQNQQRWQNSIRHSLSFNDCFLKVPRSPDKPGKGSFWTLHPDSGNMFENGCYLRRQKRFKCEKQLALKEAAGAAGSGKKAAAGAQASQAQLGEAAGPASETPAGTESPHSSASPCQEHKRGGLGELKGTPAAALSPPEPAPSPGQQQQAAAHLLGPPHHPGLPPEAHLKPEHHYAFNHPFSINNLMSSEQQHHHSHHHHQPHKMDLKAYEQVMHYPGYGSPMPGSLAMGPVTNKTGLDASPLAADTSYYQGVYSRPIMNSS
Procedure, shortened: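 Multiplexed cis-element reporter assay in transiently transfected HepG2. Twenty-four hours post-dosing, RNA was reverse-transcribed, amplified, FAM-labelled, HpaI-digested and separated by CE. Activity gain or loss relative to DMSO.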

[16] = ATG_FoxO_CIS: Attagene CIS-FACTORIAL HepG2 Assay for human Forkhead box O (FoxO) (AID 2282943); settings: HepG2 Attagene cis-reporter, FoxO element, mRNA; actives raise or lower the signal
Procedure, shortened: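 HepG2, transient MRTU transfection (cis element, endogenous TFs). Dose 24 h. TriZol RNA → oligo(dT) RT → PCR → 6-FAM primer extension → HpaI cut → CE. Gain/loss vs DMSO.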

[17] = ATG_GATA_CIS: Attagene CIS-FACTORIAL HepG2 Assay for human GATA Binding Protein (AID 2282944); settings: HepG2 GATA cis-element reporter, Attagene multiplex mRNA; actives raise or lower the signal
Procedure, shortened: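 Measures endogenous transcription factor-driven reporter mRNA in HepG2 cells transiently carrying cis-regulated constructs. 24 h dosing; RNA via oligo(dT) reverse transcription, PCR, HpaI digestion, capillary electrophoresis; fitted relative to DMSO.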

[18] = ATG_GLI_CIS: Attagene CIS-FACTORIAL HepG2 Assay for human Zinc Finger Protein GLI1 (AID 2282945); settings: HepG2, Attagene cis-factorial reporter mRNA, GLI element; actives raise or lower the signal
Procedure, shortened: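 Bidirectional curve fits relative to DMSO, using reporter mRNA levels from RT-PCR plus capillary electrophoresis. Cells were HepG2 transiently carrying cis-regulated reporter constructs, harvested 24 h after dosing.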

[19] = target: Bile acid receptor (Homo sapiens) (UniProt Q96RI1); assay: ATG_IR1_CIS: Attagene CIS-FACTORIAL HepG2 Assay for human Nuclear Receptor Subfamily 1 Group H Member 4 (NR1H4), IR1 submotif (AID 2282946); settings: IR1 reporter transcription, actives raise or lower the signal
Sequence of Bile acid receptor (Homo sapiens) (Q96RI1 whole entry, looked up): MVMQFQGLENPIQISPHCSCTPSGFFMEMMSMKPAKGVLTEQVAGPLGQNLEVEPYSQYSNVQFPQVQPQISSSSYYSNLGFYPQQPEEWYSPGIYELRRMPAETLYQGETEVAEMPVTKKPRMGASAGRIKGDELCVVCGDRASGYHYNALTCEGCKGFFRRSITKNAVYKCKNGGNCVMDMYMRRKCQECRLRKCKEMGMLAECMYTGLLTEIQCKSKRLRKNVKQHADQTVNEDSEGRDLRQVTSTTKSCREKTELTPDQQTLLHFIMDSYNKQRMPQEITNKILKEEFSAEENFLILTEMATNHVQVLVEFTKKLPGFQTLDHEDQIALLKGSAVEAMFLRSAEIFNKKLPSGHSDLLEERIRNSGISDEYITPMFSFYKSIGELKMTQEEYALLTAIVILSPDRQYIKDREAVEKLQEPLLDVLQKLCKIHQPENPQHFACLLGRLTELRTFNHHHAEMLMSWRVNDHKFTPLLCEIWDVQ
Procedure, shortened: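 HepG2 cells transiently transfected with multiplexed cis-element reporter units read endogenous transcription factor activity. After 24 h compound exposure, reporter mRNA was quantified by RT-PCR, fluorescent labelling, HpaI digestion and capillary electrophoresis; bidirectional fitting versus DMSO baseline.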

[20] = ATG_GRE_CIS: Attagene CIS-FACTORIAL HepG2 Assay for human Glucocorticoid Response Elements (GRE) (AID 2282947); settings: HepG2 GRE cis-reporter, Attagene multiplex mRNA; actives raise or lower the signal
Procedure, shortened: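 Multiplexed cis-reporter mRNA induction, HepG2, 24 h post-dose. RT-PCR, FAM-labelled, HpaI-digested amplicons by CE. Bidirectional fit vs DMSO.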

Measured: AC50

c1ccc2sc(SNC3CCCCC3)nc2c1
active: [3] 4.84 µM | [4] 52.1 µM | [5] 149 µM | [18] 159 µM
inactive: [1] | [2] | [6] | [7] | [8] | [9] | [10] | [11] | [12] | [13] | [14] | [15] | [16] | [17] | [19] | [20]

OC[P+](CO)(CO)CO
inactive: [1] | [2] | [3] | [4] | [5] | [6] | [7] | [8] | [9] | [10] | [11] | [12] | [13] | [14] | [15] | [16] | [17] | [18] | [20]

BrCC(Br)c1ccccc1 (configuration not stated)
inactive: [1] | [2] | [3] | [4] | [5] | [6] | [7] | [8] | [9] | [10] | [11] | [12] | [13] | [14] | [15] | [16] | [17] | [18] | [19] | [20]

O=C=Nc1ccc(Cl)cc1
inactive: [1] | [2] | [3] | [4] | [5] | [6] | [7] | [8] | [9] | [10] | [11] | [12] | [13] | [14] | [15] | [17] | [18]
active: [16] 162 µM
